In PubChem BioAssay AID588683 (Broad Institute, 2011) one finds outcome data, which are given here for 75 compounds.

Results with a measured potency or affinity are listed apart. Activity calls are given as the source filed them. How the calls were made is not given here.

The target in the test is Kelch-like ECH-associated protein 1 (Homo sapiens) + Nuclear factor erythroid 2-related factor 2 (Homo sapiens) (UniProt Q14145+Q16236). The test is described as follows: Keap1-Nrf2 protein-protein interaction inhibitors, dose response, biochemical, fluorescence polarization, cherry-picked samples (AID 588683;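 further: Kelch domain of Keap1 binding a fluorescein-labelled 9mer Nrf2 peptide; more negative means stronger inhibition of peptide binding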). (Polarisation of emitted light reports the rotation of a fluorescent probe.)
Chain of Kelch-like ECH-associated protein 1 (Homo sapiens) + Nuclear factor erythroid 2-related factor 2 (Homo sapiens) (Q14145 whole entry, looked up, the tested form may be a part): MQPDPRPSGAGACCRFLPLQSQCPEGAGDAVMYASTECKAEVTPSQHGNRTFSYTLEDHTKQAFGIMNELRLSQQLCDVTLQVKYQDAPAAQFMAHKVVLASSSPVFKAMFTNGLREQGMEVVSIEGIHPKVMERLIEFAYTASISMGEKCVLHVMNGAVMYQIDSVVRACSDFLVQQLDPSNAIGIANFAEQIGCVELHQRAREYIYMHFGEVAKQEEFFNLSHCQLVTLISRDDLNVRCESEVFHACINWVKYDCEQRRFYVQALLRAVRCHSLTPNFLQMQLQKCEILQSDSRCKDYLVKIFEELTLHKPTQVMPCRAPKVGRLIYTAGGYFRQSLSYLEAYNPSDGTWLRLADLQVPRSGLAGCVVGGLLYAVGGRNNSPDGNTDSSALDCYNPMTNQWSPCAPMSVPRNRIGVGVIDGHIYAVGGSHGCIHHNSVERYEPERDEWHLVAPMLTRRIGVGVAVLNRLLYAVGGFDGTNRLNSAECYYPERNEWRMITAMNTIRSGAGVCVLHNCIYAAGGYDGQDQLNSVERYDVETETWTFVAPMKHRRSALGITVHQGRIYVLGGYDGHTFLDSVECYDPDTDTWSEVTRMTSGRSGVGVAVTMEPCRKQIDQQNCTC
Chain of Kelch-like ECH-associated protein 1 (Homo sapiens) + Nuclear factor erythroid 2-related factor 2 (Homo sapiens) (Q16236 whole entry, looked up, the tested form may be a part): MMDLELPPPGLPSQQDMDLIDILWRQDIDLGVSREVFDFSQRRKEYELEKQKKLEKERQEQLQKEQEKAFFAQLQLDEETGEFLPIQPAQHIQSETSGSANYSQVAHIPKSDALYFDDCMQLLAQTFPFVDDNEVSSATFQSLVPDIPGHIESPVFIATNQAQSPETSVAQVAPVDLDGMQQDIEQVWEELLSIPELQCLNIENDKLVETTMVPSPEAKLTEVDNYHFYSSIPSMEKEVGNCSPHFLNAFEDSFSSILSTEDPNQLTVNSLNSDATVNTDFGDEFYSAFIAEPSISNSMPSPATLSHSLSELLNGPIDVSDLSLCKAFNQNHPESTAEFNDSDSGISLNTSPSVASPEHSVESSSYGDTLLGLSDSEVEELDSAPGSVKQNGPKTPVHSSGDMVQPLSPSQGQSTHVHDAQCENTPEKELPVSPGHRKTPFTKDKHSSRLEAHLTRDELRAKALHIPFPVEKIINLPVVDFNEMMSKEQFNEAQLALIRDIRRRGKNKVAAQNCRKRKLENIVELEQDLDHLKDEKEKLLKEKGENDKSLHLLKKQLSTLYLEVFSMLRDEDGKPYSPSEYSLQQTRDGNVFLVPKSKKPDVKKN

On to `O=C(/C=C/c1ccccc1Cl)NCCCn1ccnc1`, for which the outcome was inactive. The result for `COc1ccc2c(c1)c1nc3ccccc3nc1n2CC(=O)OC(C)C` reads “inactive”; that for `N/C(=N/OC(=O)c1ccc(Cl)cc1)c1ncc([N+](=O)[O-])s1`, “inactive”.

Take `CCOc1ccc(NC(=O)COC(=O)CCN2C(=O)C3CC=CCC3C2=O)cc1OCC` (stereo not given): the result was inactive.

As to `Cc1nc(NS(=O)(=O)c2ccccc2)sc1NC(=O)OCCN(C)C`, the outcome was inactive. The result for `Nc1cccc2cc(S(=O)(=O)O)ccc12` reads “inactive”. The result for `Cc1ccccc1NC(=O)c1sc(NC(=O)C2CC2)nc1C` reads “inactive”; that for `Cc1ccc(C(=O)NNC(=O)c2n[nH]c(=O)c3ccccc23)cc1C`, “inactive”.

On to `COc1ccc(N(Cc2ccccc2)S(=O)(=O)c2cccc(C(=O)Nc3ncccc3C)c2)cc1`, for which the outcome was inactive. The result for `O=[N+]([O-])c1cc(C(F)(F)F)ccc1NC1CCN(Cc2ccccc2)CC1` reads “inactive”. The result for `CC1CCN(c2ccc3c(c2)S(=O)(=O)c2ccccc2C3=O)CC1` reads “inactive”. The result for `Cn1c(SCC(=O)c2cc(Cl)c(Cl)s2)nnc1-c1ccco1` reads “inactive”; that for `O=S(=O)(O)c1ccc(O)c2cc(Nc3ccccc3)ccc12`, “inactive”; that for `CC1(C)CC(=O)C2=C(C1)OC(N)=C(C#N)C2c1ccccc1[N+](=O)[O-]` (stereo not given), “inactive”. For `O=C1NC(c2cc(Cl)cc([N+](=O)[O-])c2O)Nc2ccccc21` (stereo not given), the result was inactive. The result for `COc1ccc(NC(=O)Cc2ccsc2)cc1S(=O)(=O)N1CCOCC1` reads “inactive”; that for `CCC1OC2(C)OC(=N)C1(C#N)C(C#N)(C#N)C2c1ccccc1` (stereo not given), “inactive”; that for `O=[N+]([O-])c1cncc([N+](=O)[O-])c1Nc1cccc(O)c1`, “inactive”. The result for `COc1cc(C#Cc2c(C=O)n(C)c3ccccc23)cc(OC)c1` reads “inactive”; that for `Cc1cc(C)c2c(SC(C)C)nc(N)nc2n1`, “inactive”; that for `O=C1C=CC(=O)c2c(O)c(N3CCN(CCOCCO)CC3)c(Br)c(O)c21`, “inactive”.

In the case of `Cc1cc(C)c2nc3sc(C(=O)N4CCOCC4)c(N)c3cc2c1`, the result was inactive. The result for `Cc1ccc(OC(C)C(=O)N2CCN(c3ccccn3)CC2)cc1` (stereo not given) reads “inactive”; that for `CN(CCOc1ccc(CC2SC(=O)NC2=O)cc1)c1ccccn1` (stereo not given), “inactive”; that for `COc1ccc(-c2cc(C(F)(F)F)c3c(N)c(C(=O)NCCSC)sc3n2)cc1`, “inactive”. The result for `CCOC(=O)c1c(C)oc2c1c(C=NCCO)c(O)c1ccccc12` reads “inactive”. The result for `CCCCC1OC23CCCCC2C(C#N)(C(=N)O3)C1(C#N)C#N` (stereo not given) reads “inactive”. As for `C=CCn1ccc(=NC=C(C#N)C#N)c2ccccc21`, the result was inactive. The result for `CNC(=O)C1CC(=O)N(c2ccc(OCC(=O)Nc3ccc(F)cc3)cc2)C1` (stereo not given) reads “inactive”; that for `CC(C(=O)O)N1C(=O)/C(=C/C=C/c2ccco2)SC1=S` (stereo not given), “inactive”; that for `O=C(NNC(=O)c1ccc(Br)o1)c1csc(N2CCOCC2)n1`, “inactive”. Turning to `CCOc1ccc(S(=O)(=O)Nc2cccc(C(=O)NCCCn3ccnc3)c2)cc1`, the outcome was inactive. On to `Cc1ccc(S(=O)(=O)NCC(=O)OCC(=O)Nc2ccc3c(c2)OCCO3)cc1`, for which the outcome was inactive. The result for `CCC1OC23CCCCC2C(C#N)(C(=N)O3)C1(C#N)C#N` (stereo not given) reads “inactive”. The result for `Cc1ccc(-n2nnnc2SCC(=O)c2c(N)n(C3CC3)c(=O)[nH]c2=O)cc1` reads “inactive”. The result for `Cn1ccnc1Sc1cc(NCCCO)c([N+](=O)[O-])c2nonc12` reads “inactive”; that for `Cc1snc(S(=O)(=O)/C(C#N)=N/Nc2cccc(C(F)(F)F)c2)c1C#N`, “inactive”; that for `Nc1c(C(=O)Nc2ccccc2F)sc2nc(Cc3ccccc3)cc(C(F)(F)F)c12`, “inactive”. `CC1(C)CC(=O)C2=C(C1)OC(N)=C(C#N)C2c1cc2c(cc1[N+](=O)[O-])OCO2` (stereo not given): the outcome was inactive. The result for `O=C(CN1CCN(C(=O)CNC(=O)c2ccc3c(c2)OCO3)CC1)Nc1ccc(F)cc1` reads “inactive”; that for `C=CCn1c(=O)/c(=C\c2ccsc2)s/c1=C(/C#N)C(=O)NCCN1CCOCC1`, “inactive”; that for `COc1ccc(OC)c(S(=O)(=O)Nc2ccc(F)cc2)c1`, “inactive”.

Turning to `N/C(Cc1cccc2ccccc12)=N\O`, the outcome was inactive. The result for `CCN(CC)C(=O)C1c2ccccc2Oc2ccccc21` reads “inactive”; that for `CCOc1ccc2noc3c2c1C(=O)c1ccccc1-3`, “inactive”; that for `CCCc1cc(NC(=O)COC(=O)c2nccnc2N)n(-c2ccccc2)n1`, “inactive”. The result for `CC(C)C(C(=O)O)N1C(=O)/C(=C/C=C/c2ccco2)SC1=S` (stereo not given) reads “inactive”. The result for `Cc1ccc(NC(=O)CN2C(=O)NC3(CCCCCC3)C2=O)cc1Cl` reads “inactive”; that for `CN(C)c1ccc(/C=N/NC(=O)CCC(=O)NCc2ccccc2)cc1`, “inactive”. For `O=c1[nH]c(/C=C/c2cccc3ccccc23)nc2ccccc12`, the result was inactive. The result for `Cc1cccc(NS(=O)(=O)c2ccc(C)c(C(=O)NCC(c3ccccc3)N(C)C)c2)c1` (stereo not given) reads “inactive”. For `COc1cc(CO)ccc1Oc1nc2ccccc2n2cnnc12`, the result was inactive. Turning to `C=CCOc1ccc(C2OC34CCCCC3C(C#N)(C#N)C2(C#N)C(=N)O4)cc1` (stereo not given), the outcome was inactive. The result for `CCN1CC=C2C(C#N)=C(N)C(C#N)(C#N)C(CCc3ccccc3)C2C1` (stereo not given) reads “inactive”; that for `COc1[nH]c(/N=C/c2ccccc2)c(C#N)c1C#N`, “inactive”.

Take `COc1cc(/C=C/CN2CCN(CCC(C)C)C(CCO)C2)ccc1O` (stereo not given): the outcome was inactive. As to `O=C(NCc1ccc(Cl)cc1)c1cc(=O)[nH]c2ccccc12`, the outcome was inactive. The result for `O=C(Cc1ccc(S(=O)(=O)N2CCOCC2)s1)Nc1nc2c(s1)CCCC2` reads “inactive”; that for `Cn1nc(C(=O)NNC(=O)Cc2ccc(S(=O)(=O)N3CCOCC3)s2)c2ccccc2c1=O`, “inactive”; that for `COc1cc(/C=C/C(=O)OCC(=O)c2ccc3c(c2)NC(=O)CO3)ccc1OC(F)F`, “inactive”. The result for `Cc1cc[n+](-c2[nH]c(=O)sc2/C=N/NC([S-])=Nc2ccccc2)cc1` reads “inactive”; that for `COC(=O)c1cccc(NC(=O)NC(=O)c2ccc(Cl)cc2)c1`, “inactive”; that for `COC(=O)c1cc(N2CCN(C)CC2)nc2ccccc12`, “inactive”. The result for `O=C(NCCOCc1ccc(Cl)cc1)c1ncn[nH]1` reads “inactive”; that for `O=C(CCc1ccccc1)NNc1ccc(F)cc1`, “inactive”; that for `O=C(C1=NN(c2ccccc2)C2C(=O)N(c3ccccc3)C(=O)C12)c1ccccc1` (stereo not given), “inactive”. Take `c1ccc(Nc2nc3ccccc3n3nnnc23)cc1`: the result was inactive. The result for `Oc1cc(NCCN2CCOCC2)cc2cccnc12` reads “inactive”. The result for `O=C1c2cccc3c(N4CCCCC4)ccc(c23)C(=O)N1c1cccc(O)c1` reads “inactive”. For `O=C1c2ccccc2-c2onc3ccc(Oc4ccccc4)c1c23`, the result was inactive. For `O=C(COC(=O)c1ccc([N+](=O)[O-])s1)Nc1cccc(S(=O)(=O)NC2=NCCCCC2)c1`, the outcome was inactive. Take `Clc1ccc(-c2noc(CN3CCOCC3)n2)cc1`: the outcome was inactive.

For `COc1ccccc1CNC(=O)c1ccccc1NS(C)(=O)=O`, the result was inactive. The result for `O=C(CSCC(=O)Nc1ccccc1)N/N=C/c1c(O)ccc2ccccc12` reads “inactive”.

`OC(Cc1ccncc1)(c1ccccc1)c1ccccc1`: the result was inactive.
